The record followed here is PubChem BioAssay AID1347423 (Functional Genomics Laboratory (NCATS/FGL), 2020).

Among all 52,000 sequences or so, about 210 (0.4%) were called active.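 Rule for the calls: active = gene whose silencing raises cell survival under the drug, median off-target-corrected z-score across its silencing RNAs 2 or more; inactive = the rest.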 Many of the other results were omitted from the sample, so actives are more common in it than they were.

This assay can be described thus: Resistance to Poly (ADP-Ribose) Polymerase inhibitor: Gene Identification via Genome-wide siRNA Screen. The conditions noted are these: mouse BRCA2 R2336H ES cells, olaparib, CellTiter-Glo viability; hits give high values. From the text:
The role of Poly (ADP-Ribose) Polymerase (PARP) proteins in DNA repair has been elegantly utilized for the synthetic lethality-based treatment of BRCA-deficient tumors by PARP inhibitors. PARP inhibitors are now being used for treatment of BRCA-deficient breast and ovarian cancers. […] While several mechanisms of drug resistance have been identified, majority of these tumors develop drug resistance due to unknown causes. To identified novel regulators of chemo-resistance in BRCA2-mutated cells, we performed a genome wide siRNA library screen. We have found ES cells expressing a hypomorphic allele of BRCA2 to be hypersensitive to PAPP inhibitors (such as olaparib). We used ES cells expressing a mutant allele of BRCA2 that has a single amino acid substitution at position 2336 (arginine to histidine, R2336H). The screen was conducted using an Ambion (Thermo) Silencer Mouse Genome siRNA collection. The library targets 17,575 mouse genes with 3 siRNAs per gene. TET2 (E130014J05Rik) was identified as a top candidate.
Transfections were performed in 384 well plates (Corning 3707). Plates were coated with 0.1% gelatin in H2O overnight at ambient temperature. Gelatin solution was aspirated (BioTek EL406) and siRNAs were printed using a Bravo VPrep liquid handler integrated within a BioCel automation platform (Agilent). Cell viability was measured using CellTiter Glo (Promega). For transfections, […] of serum free media containing Lipofectamine RNAiMax […] was added to wells containing siRNA (0.8pmol). Lipid and siRNA were allowed to complex for 45 min at ambient temperature before addition of 1000 cells in DMEM, 30% FBS to yield final transfection mixtures containing 20 nM siRNA in DMEM, 15% FBS. PARPi (olaparib, AZD2281) was added 48 h post-transfection (500 nM) and viability (CellTiter Glo, Promega) was assayed 72 h later on a PerkinElmer Envision 2104 Multilabel plate reader. Ambion Silencer Select Negative Control #2 was incorporated on all screening plates (16 wells) and the median negative control value on each plate was used for normalization. An siRNA targeting Trp53 was used as a positive control. This control yielded a median protective effect of ~1.9 fold versus negative control throughout the screen. The median absolute deviation (MAD) based z-score was calculated for each siRNA. Genes were then ranked by taking the median value for all siRNAs tested against a given gene. Scores were also adjusted for seed-based off-target effects to help deprioritize likely false positives.
Consider GCACCAUGUCAGGAAGUGUTT against B230315M08Rik, for which the z-score was 3.45 (active).
Take CCGUCACUAUACCCAAGUUTT against Olfr802: the z-score is -3.11 (inactive).
On to GGACAGAGUUCGAUCGACUTT against BC021523, for which the z-score is -0.107 (inactive).
Then CCUGGUAACAGUCAUAAAUTT against Lhfpl2, with -0.196 (inactive).
Then GCAAGUAUACACCUCUCAATT against Slc6a12, with 2.24 (active).
Consider CGUGCAUGCAAAUUAUGUATT against 4933417O08Rik, for which the z-score was -0.372 (inactive).
On to GCCACCUCUUAUGAGGCUUTT against D630045E04Rik, for which the z-score is -1.04 (inactive).
Then GAUCUUAUAUGUUGGUGGUTT against V1rc2, with -0.413 (inactive); and CGUUUUCCACAAAGCAAAATT against Olfr1465, with 0.0226 (inactive).
As to GGAGUCAAGUCCACAUACATT against Usp47, the z-score was -0.927 (active).
The figure for GGUCACGUGCAGUUAUAUCTT against Rab32 is 0.0398 (inactive).
The figure for GGCUACGAAACCAGAAGAUTT against Shd is 0.117 (inactive); for “CGCAGACAGUUUGAGGCUGTT against 1700034P14Rik” it is -0.696 (inactive).
As for CCUGAUAUAUGACUUUGGCTT against Ntf5, the z-score is -0.0586 (inactive).
As to GGUGACAAUAAAAUGGUGATT against Fabp1, the z-score is 0.496 (inactive).
The figure for GGGACAUACAUAUCCUCCUTT against 1300013D05Rik is 1.31 (inactive); for CCUACUUCCUCCAUUUAGGTT against 5033413D22Rik it is 1.42 (inactive); for GGACAUAAAAGACUUAAAGTT against Actr8 it is 3.83 (active).
CGUUUGCUCUAAAGCCAGGTT against BC004728: the z-score is 1.02 (inactive).
As for CCCUGAACGAAUAAUCGGCTT against Cbx3, the z-score is -0.637 (inactive).
Then GCACGUAGUAAGAUGUUACTT against Rqcd1, with 2.53 (active); and GCAAGGUGCACCUAAAGCATT against Egr4, with -2.04 (inactive); and CCACAGCCAAAUGCACAAGTT against Gm1631, with -0.237 (inactive).
With GGUUACCUGAGGUCAGUAGTT against Ifi1, the z-score is -2.31 (inactive).
In the case of GGGACAGUCUUCAGUGACATT against 0610037L13Rik, the z-score was -2.25 (inactive).
The figure for GGAAGCAGAAUUGUAAAGATT against Bid3 is 2.41 (active).
For GGUACAGGAAAAAAGAAGATT against Msl31, the z-score was -0.435 (inactive).
As for “GCAGCUGGCUGCUUUCACATT against AV028368”, the z-score was -0.955 (inactive).
The figure for CCAGCAUAUCUACUGUUCUTT against V1rf2 is -0.647 (inactive); for GGUUUUUUACACAACAUGCTT against 1110067D22Rik it is 0.0564 (inactive); for “CCGCAUGACACGACAUGUATT against BC034097” it is 2.56 (active).
“GGAAUGUCCACAUUUUGUATT against Tigd5”: the z-score was 0.00592 (inactive).
With GGAUCCAAGCAUUAUAGUGTT against LOC229512, the z-score is -0.425 (inactive).
For GGAACUGAUAACCAGCCAGTT against 1700029B21Rik, the z-score was -0.44 (inactive).
Then “GGUUGCAUCACAGCGUAUATT against Plekhe1”, with 0.0124 (inactive); and CCCAGAGGUUCCCGUCAAUTT against Hmgb3, with 1.9 (active); and GCCUUAAGUGGAUUUAGGATT against Hist1h2ae, with 1.22 (inactive).
Then GGAAAAGACGGGAGAUUUGTT against Mbldc1, with 0.0178 (inactive); and “GGACGUGUGGCUGUUGACATT against Sdc1”, with -2.23 (inactive); and GCCUAGACCAGAGAAAGGUTT against AW555464, with 0.139 (inactive).
Then “GCAUUGGCUGUACUACUAUTT against Psg18”, with -0.196 (inactive).
As to GGGUUUUUUUUUUCCUUCCTT against Hsd17b1, the z-score is 1.88 (active).
The figure for CCGCACAGACCAUAGUAGATT against 1700121L12Rik is 0.0169 (inactive); for CCACCAUCAAAUAUAACUATT against 9930021J03Rik it is 0.126 (inactive).
On to GGUCUAUGUACUCGCCAAATT against Ptpns1, for which the z-score is -0.633 (inactive).
The figure for GCAUGAAAACACGUUUGGGTT against Hdac11 is 0.768 (inactive); for GGAGGAGUUGCACCUCAUCTT against Pctk3 it is 0.655 (inactive).
In the case of CGAAGCUGCAAAGGAGAAGTT against Igf1, the z-score was -0.732 (inactive).
In the case of GCUAUAUCUAAAGCUAUUCTT against Sgpp1, the z-score was 0.574 (active).
The figure for “GGAUAGCUGCCAACACUACTT against BC048937” is -0.0419 (inactive); for GGCGAUCUAUCACACUGUGTT against Chst7 it is 1.39 (inactive); for GCUCCUAGGAACUUGGUUATT against Pacsin2 it is 2.36 (active).
Regarding GCUAAAAUUGGAUCAAGGATT against Ccbp2, the z-score is 2.14 (inactive).
The figure for “GGAGUGUGAUCAAGUUCAUTT against Eya4” is 0.648 (inactive); for GGCAUAAAGUUGUUUACAGTT against 3110006P09Rik it is 3.24 (active); for GCUAGGAAGAGAGUGAUCUTT against Alg1 it is -0.838 (inactive).
In the case of CCGUAUCCGGCAUUGGAUUTT against Mrps16, the z-score was 0.345 (inactive).
Then GGUUGAAUAUUGAAUGGAATT against 9130422G05Rik, with 0.44 (inactive); and GGAAUGCCGGAUUGCUCACTT against BC008163, with 1.25 (inactive).
On to GGCGCAUGUUUCCAGCAAUTT against Tbx18, for which the z-score is 1.87 (inactive).
As for GGUGUGCAUCAAGCGACUGTT against Cacng6, the z-score is 1.29 (inactive).
The figure for AUUCUGAACACUCCUCGGATT against C630041L24Rik is -0.69 (inactive); for GCCUUUUAGCUGUUCAGGATT against AI451557 it is -1.18 (inactive); for GCAUACAUAGCACUACAUATT against Olfr536 it is -0.0396 (inactive).
Then CCUUUUUCUGGAUUGGAAUTT against Klrd1, with 1.78 (active); and GGAGAACGAAAGGAUGAAATT against Rpusd4, with -1.09 (inactive).
As for GGGAUUUAACAACAUGUAATT against Slc20a1, the z-score is 2.29 (active).
Take GGCACAUGCCCUUUUCUACTT against Cog1: the z-score was 0.266 (inactive).
Take GGAGACUCAGGAAAAAAUUTT against Olfr1424: the z-score was 0.238 (inactive).
As to GCCAGUGCACUCCUCUUUUTT against Mmrp19, the z-score was 0.352 (inactive).
Regarding GUCUGUAUUCCUAGAUUCCTT against Olfr794, the z-score was 0.287 (inactive).
The figure for GCUGAAACCUCAUGAGGAGTT against Ptpn9 is 3.06 (active); for GCUCAGACAUGUUCUUACCTT against BC037527 it is 0.547 (inactive).
Then GCUUGGAAGACUGUAAACUTT against 4921521K07Rik, with 0.958 (inactive); and CGAUUUCAGCUUAAAGCACTT against Lmo3, with 1.44 (inactive); and GCCCUUUGGAUAACAGUGATT against Sufu, with -0.968 (inactive).
The figure for GGGAAAAUGCUUUGUUGGATT against Rqcd1 is 1.97 (active); for GGCACUCAGUAACUGCAUGTT against Gababrbp it is -0.611 (inactive); for GGAGUACGUUGACAUCAUCTT against Timp4 it is -1.01 (inactive).
Turning to GGUGUCCUUUCAAGUUGAUTT against C530005A01Rik, the z-score was -0.63 (inactive).
For the sequence CCGGGUCAGGACAAUUCAUTT against Hsd17b1, the z-score was 1.29 (active).
Then GGAAAGUGUGUUCAUUAGUTT against Pla2g2d, with -0.775 (inactive); and GGACUUGUGGCUGAAAACCTT against Slc22a7, with 0.176 (inactive).
Turning to GGUGAUACGUAUUUUUUAGTT against 2700050F09Rik, the z-score was 1.03 (active).
Then GGGAUCGAUCAAUCAUAACTT against Tcfap2c, with 1.8 (inactive); and GCAAGUAUUAAGUAUGACGTT against Vps13c, with 0.194 (inactive).
As to GGGUGUACAUUGAAAUUAATT against Epha4, the z-score was 1.05 (inactive).
Then GGCUCAACUGUGUUAAACATT against Tnfrsf4, with 0.801 (inactive); and GGACACAAAUGACAUCAACTT against Ptpns1, with -0.156 (inactive).
Then GGGAUCAUUAAACUUUUCCTT against Taf11, with 0.894 (inactive).
The figure for CCAAGUUUUUAUGCAGAUATT against Pip5k1a is -1.31 (inactive); for GGCUAAUGUAUCGUCUGAGTT against Asb16 it is 0.422 (active).
As to “GGAAAGUGGUUUUGUCCACTT against Ing5”, the z-score was 1.74 (inactive).
Then GGUACCUGUUUGUUUUACATT against Epb4.1l4b, with 5.02 (inactive).
Then GCUGACCCAGCUAUGUACUTT against 4930519N13Rik, with -0.26 (inactive); and GAAGAUCCACUUCAUCGCCTT against Psmb10, with -1.82 (inactive); and “GGAAGAGAGAUGGAAAAAATT against Gcnt1”, with -0.555 (inactive).
On to GGUCUUCUACAACUCGGAATT against Sgpp1, for which the z-score was -0.0398 (active).
Take “GGGCAUACAUAUAACCUAUTT against Plekhc1”: the z-score is 0.785 (inactive).
The figure for GGACUUUUACCAGUUCUCCTT against Ece2 is 0.967 (inactive); for GACAUUUGUAUGCAGUCAUTT against V1ri9 it is 0.237 (inactive); for CCAAGCAACACCACUCAUCTT against Centb2 it is -0.144 (inactive).
Then “CCAACAAUCCGUAUCGACCTT against 4930425N13Rik”, with -0.139 (inactive).
On to GGACAAGUUGUUGGACUACTT against Smarca3, for which the z-score is 1.04 (active).
Then GCGGGCAAUGCCUUAAAAGTT against D16Ertd607e, with 0.194 (inactive); and “GGUUCUUUAAUAGAACAUGTT against Tyrp1”, with -0.207 (inactive).
